Test results published in PubChem BioAssay (NCI).
The panel holds about 83,000 compounds, 20% with a hit somewhere; the sample as a whole holds those more often.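 The endpoint reported here, percent growth, reads 100 for growth as untreated, 0 for no net growth and -100 for all cells dead.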 Unmarked numbers belong to inactive results. Active and inactive are the calls of the source. The calls were made as follows: active = growth percent below 10; inactive = the rest.

How the values were obtained:
Experiment in all cases: NCI-60 one-dose screen, 48 h (100 = growth as untreated, 0 = no growth, -100 = all killed)
Settings in all cases: 10 µM unless noted
SK-MEL-2 melanoma = test system: SK-MEL-2 melanoma
EKVX NSCLC = test system: EKVX NSCLC
SN12C renal = test system: SN12C renal
UO-31 renal = test system: UO-31 renal
TK-10 renal = test system: TK-10 renal
ACHN renal = test system: ACHN renal
CAKI-1 renal = test system: CAKI-1 renal
A498 renal = test system: A498 renal
CCRF-CEM leukemia = test system: CCRF-CEM leukemia
MOLT-4 leukemia = test system: MOLT-4 leukemia
SR leukemia = test system: SR leukemia
RPMI-8226 leukemia = test system: RPMI-8226 leukemia
OVCAR-8 ovarian = test system: OVCAR-8 ovarian
OVCAR-5 ovarian = test system: OVCAR-5 ovarian
OVCAR-4 ovarian = test system: OVCAR-4 ovarian
SK-OV-3 ovarian = test system: SK-OV-3 ovarian
IGROV1 ovarian = test system: IGROV1 ovarian
OVCAR-3 ovarian = test system: OVCAR-3 ovarian
HS 578T breast = test system: HS 578T breast
NCI/ADR-RES ovarian = test system: NCI/ADR-RES ovarian

SMILES	growth (SK-MEL-2 melanoma)	growth (EKVX NSCLC)	growth (SN12C renal)	growth (UO-31 renal)	growth (TK-10 renal)	growth (ACHN renal)	growth (CAKI-1 renal)	growth (A498 renal)	growth (CCRF-CEM leukemia)	growth (MOLT-4 leukemia)	growth (SR leukemia)	growth (RPMI-8226 leukemia)	growth (OVCAR-8 ovarian)	growth (OVCAR-5 ovarian)	growth (OVCAR-4 ovarian)	growth (SK-OV-3 ovarian)	growth (IGROV1 ovarian)	growth (OVCAR-3 ovarian)	growth (HS 578T breast)	growth (NCI/ADR-RES ovarian)
CC(=O)c1c(C)nc2ccccc2c1/C=C/c1cccc(C)c1	36.2%	71.5%	67.7%	56.4%	79.9%	73.7%	46.3%	50.1%	54.4%	31%	23.3%	56%	69.4%	83.6%	67.2%	69.7%	48.1%	45.5%	62.5%	29.8%
CCCCSc1ccc2nc(-c3ccc(OCCCN=C(N)N)cc3)cn2c1	48.4%	95.6%	88.3%	76.6%	110%	89.2%	62.3%	89.4%	53.4%	53.1%	85.8%	-27.2% (active)	90.9%	73%	96.8%	111%	52.3%	30.8%	35.5%	104%
C[C@]12CCc3c(ccc4cc(O)ccc34)[C@@H]1C[C@H](O)[C@@H]2O	125%	74.7%	93%	85.3%	110%	98%	77.5%	73%	84.7%	102%	110%	97.1%	94%	104%	106%	106%	103%	96.7%	84.9%	96%
O=c1cc(N/N=C/c2ccc(F)cc2)c2cc(Cl)ccc2[nH]1	77.2%	74.2%	92.3%	79%	91.5%	91.1%	99%	90.5%	-13.2% (active)	-15.8% (active)	4.1% (active)	-43.8% (active)	93.6%	88.4%	92.9%	84.9%	107%	100%	121%	105%
C=C(CNCCc1ccc(O)cc1)[C@@H]1CC[C@]2(CO)CC[C@]3(C)[C@H](CC[C@@H]4[C@@]5(C)CCC(NCCc6ccc(O)cc6)C(C)(C)[C@@H]5CC[C@]43C)[C@@H]12 (stereo not given in full)	-84.2% (active)	-85.7% (active)	-85.1% (active)	-93.7% (active)	-92.6% (active)	-98.9% (active)	-57.7% (active)	-96.6% (active)	-43.1% (active)	-49.1% (active)	-58.5% (active)	-51.7% (active)	-78.1% (active)	-86.3% (active)	-81.7% (active)	-97.4% (active)	-78.4% (active)	-94.2% (active)	-38.9% (active)	-54.5% (active)
C#Cc1cc(C(=O)Nc2ccc(CN3CCN(C)CC3)c(C(F)(F)F)c2)ccc1C	91.1%	91.5%	84.5%	60.2%	94.7%	92.2%	63.7%	63.9%	74.8%	58.9%	58.7%	59.5%	77.4%	74.6%	72.3%	93.2%	75.7%	86.4%	64.7%	82.2%
C#CCOc1cccc(Nc2ncc3ncn(C4CCN(C(=O)CCl)C4)c3n2)c1 (stereo not given)	61.9% [6.25 µM]	91.3% [6.25 µM]	13.2% [6.25 µM]	29.9% [6.25 µM]	-34.9% [6.25 µM] (active)	-31.2% [6.25 µM] (active)	49.3% [6.25 µM]	89.2% [6.25 µM]	-16.6% [6.25 µM] (active)	5.59% [6.25 µM] (active)	-1.16% [6.25 µM] (active)	44.1% [6.25 µM]	51.7% [6.25 µM]	53.3% [6.25 µM]	36.3% [6.25 µM]	73.4% [6.25 µM]	1% [6.25 µM] (active)	-6.2% [6.25 µM] (active)	82.2% [6.25 µM]	78% [6.25 µM]
